Laboratory results taken from PubChem BioAssay (NCI).
This is part of a sample that, as a whole, favours compounds with a hit. Of some 83,000 tested, about 20% had one in any assay.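 Single-dose data. Exposure time 48 hours. Values below 10 considered active.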 A number with no mark means an inactive call. Calls of active or inactive are those of the source.

Test system: HL-60(TB) leukemia
Assay: NCI-60 one-dose screen, 48 h (100 = growth as untreated, 0 = no growth, -100 = all killed)
Conditions: 10 µM unless noted

SMILES | growth
Fc1ccc(NC(=S)c2ccccc2)cc1 | 102%
COc1ccc(NC(=O)Nc2ccc(Nc3nc(C)cc(Nc4ccc(C)cc4)n3)cc2)cc1 | -55.4% (active)
COc1cc(C(=O)NNC(=O)c2ccccc2C(=O)O)cc(OC)c1OC | 5.84% (active)
NC(=NCCCOc1ccc(F)cc1)Nc1ccc(Cl)cc1 | 72%
Cc1cc2nc3c4cc([N+](=O)[O-])cc([N+](=O)[O-])c4n(CCN(C)C)c3nc2cc1C | 98.2%
CC(Oc1ccc(Cl)cc1)c1ccccc1 (stereo not given) | 93.6%
Nc1c(C(=O)Nc2cccc3ncccc23)sc2nc3c(cc12)C(=O)CCC3 | 32.8%
CC/C(=N\Nc1nc2ccccc2n1C)c1ccccn1 | -29.4% (active)
O=S(=O)(NCCCNc1nccc(-c2c(-c3cccc(F)c3)nc3sccn23)n1)c1cccc(F)c1 | 40.5%
O=c1oc2ccc(Br)cc2c(=O)n1-c1ccc(Cl)cc1F | -32.8% (active)
CCCCCC(CCCCC)C(=O)O | 90.4%
O=C1C(Cl)=C(N=Nc2c(Cl)c(O)c3ccccc3c2O)C(=O)c2ccccc21 | 90.7%
COc1cc(NCCCCN=C(N)NC(N)=NC(C)C)c2ncccc2c1 | 55.9%
CC[C@H](Nc1ncnc2nc[nH]c12)c1nc2cccc(F)c2c(=O)n1-c1ccccc1 | 66.8%
N/C(=N\C(N)=N\c1nc2ccccc2s1)c1ccncc1 | 35.2%
O=CN(SSN(C=O)C1CCCCC1)C1CCCCC1 | 77.2%
Cc1ccc2c(n1)C(=O)C(Cl)=C(Nc1ccc(N3CCN(C)CC3)cc1)C2=O | -46.7% (active)
OCc1ccc(N2CCc3cccc(F)c3C2)cc1Cl | 80.5% [0.1 µM]
COc1ccc2c(c1)nc(N)c1c3ccccc3cn21 | 67.1%
CC(=O)Nc1nc(C)c(C(=O)N/N=C/c2cccs2)s1 | 130%

SMILES | growth
COC(=O)[C@]12CC[C@@H](C)[C@H](C)[C@@H]1C1=CC[C@@H]3[C@@]4(C)C[C@@H](OC(=O)c5ccco5)[C@H](O)[C@@](C)(CO)[C@@H]4[C@H](O)C[C@@]3(C)[C@]1(C)CC2 | -79.6% (active)
CN(C)c1ccc(N=Nc2ccc(Br)cn2)c(O)c1 | -41.4% (active)
COc1ccc(C(=S)N2CCN(c3cccc(C)c3)CC2)cc1OC | 57.3%
O=C1/C(=C/c2cccc(Br)c2)COc2ccc(O)cc21 | -16.7% (active)
O=C(/C=C/c1ccc(C(F)(F)F)cc1)c1ccc(Nc2nc(NCCO)nc(NCCO)n2)cc1 | 88.5%
Cn1c(=O)c2[nH]c(C(O)C(O)C(O)C(O)CO)nc2n(C)c1=O (stereo not given) | 100%
CC(=O)O[C@H]1CC[C@]2(C)[C@H]3CC=C4[C@@H]5CC(C)(C)CC[C@]5(C(=O)NCCNCCN)CC[C@@]4(C)[C@]3(C)CC[C@H]2C1(C)C | -67.6% (active)
C#Cc1cccc(NC(=O)C2CCCCN2C(=O)CCl)c1 (stereo not given) | -31.6% [8.25 µM] (active)
Cc1nn(-c2ccc([N+](=O)[O-])cc2)c2ncnc(N/N=C/c3ccccc3O)c12 | -0.479% (active)
COc1cc(C(=O)/C=C/c2c(-c3cccs3)nc3ccccn23)cc(OC)c1OC | -14.2% (active)
CCC(CC(C)C)Nc1ccc(NC(CC)CC(C)C)cc1 (stereo not given) | 35.3%
O=C1/C(=C\c2cccn2C(=O)c2ccccc2)c2ccccc2N1c1c(Cl)cccc1Cl | 9.37% (active)
Clc1ccc(-c2n[nH]c3c2Cc2ccccc2-3)cc1Cl | 100%
COc1cc(-c2nc3sccn3c2-c2ccnc(NCCNS(=O)(=O)c3ccccc3)n2)ccc1F | 60.2%
CCc1ccc(NC(=O)N[C@@H](Cc2cc(F)cc(F)c2)C(=O)N[C@@H]2C(=O)N3C[C@H](O)C[C@H]3C(=O)N3CCOC[C@H]3C(=O)N[C@@H](C)C(=O)N3C[C@H](C)C[C@H]3C(=O)O[C@H]2C)cc1 | 23.8%
NC(=S)N/N=C1\c2ccccc2-c2c(F)c(F)c(F)c(F)c21 | 44.4%
COc1ccccc1-n1c(-c2csc(NC(C)=O)n2)n[nH]c1=S | 96.6%
COc1ccc(Cc2nc(C#N)c(N3CCN(c4ccc(F)cc4)CC3)o2)cc1 | 79.2%
Nc1ccc(C2=NN(C(=O)c3cc(-c4ccc(Cl)cc4)nc4ccccc34)C(c3ccccc3)C2)cc1 (stereo not given) | -6.07% (active)
Cc1nc2ccccc2c(N)c1-c1cc(C)c2c(C)nc3ccccc3c2n1 | -66.5% (active)
